# Compounds without any hit were thinned out: in the full panel of roughly 83,000, 20% have a hit.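 How to read the values: 0–100, growth inhibition (40 = 60% inhibited); 0, no net growth; -100 to 0, cell death (-40 = 40% of starting cells died; -100 = all dead).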 Values without a mark were called inactive. Activity calls are given as the source filed them.
# System: NCI-H322M lung
# Assay: NCI-60 one-dose screen, 48 h (100 = growth as untreated, 0 = no growth, -100 = all killed)
# Conditions: 10 µM unless noted
# Method: Growth inhibition of the NCI-H322M human Non-Small Cell Lung tumor cell line is measured as a screen for anti-cancer activity. Cells are grown in 96 well plates and exposed to the test compound for 48 hours. Compounds are tested at a single concentration, which is 10^-5 M for most compounds. The reported endpoint is percent growth (GI% or GIPRCNT), where numbers from 0 - 100% represent growth inhibition, and numbers from -100% - 0 represent cell death. For example, a value of 40 represents 60% growth inhibition. A value of 0 means no net growth occurred over the course of the experiment. A value of -40 indicates 40% of cells at the beginning of the experiment died by the end of the experiment. A value of -100 means all cells are dead at the end of the experiment.
# NCI-60 Human Tumor Cell Lines Screen was performed using the standard one-dose NCI protocol, which is described in more detail at https://dtp.cancer.gov/discovery_development/nci-60/default.htm.
# Compounds with GIPRCNT values below 10 were considered active. Activity score was based on GIPRCNT using the following formula: […]
# Score is 0 for GIPRCNT values of 100 or above, 50 for GIPRCNT values of 0, and 100 for GIPRCNT values of -100.
row,SMILES,growth
1,N#Cc1nnn(-c2ccc(S(N)(=O)=O)cc2)c1NC(=O)CCl,93.4%
2,O=C(Oc1cccnc1)c1ccsc1Nc1ccnc(C(F)(F)F)c1,104%
3,O=C(CCN1C(=O)/C(=C/c2ccc(Cl)cc2)SC1=S)NCCCN1CCOCC1,104%
4,O=C1OC(c2ccccc2)C(O)=C1c1ccccc1 (stereo not given),130%
5,COC(=O)c1ccc(NC(=O)c2ccc(-c3cccc([N+](=O)[O-])c3)o2)cc1,94.3%
6,COc1ccc(CCNc2nc(SC)nc(-c3cccc([N+](=O)[O-])c3)c2C#N)cc1OC,88.2%
7,COc1ccc2c(c1)O/C(=C\c1cccc(OCC(=O)Nc3nc4c(s3)CCCC4)c1)C2=O,95.4%
8,Cc1cc(N2CCOCC2)nc(N[C@@H]2CCC[C@H](Nc3ccnc4cc(Cl)ccc34)C2)n1,27.2%
9,CC1SC(c2ccc(N(C)C)cc2)N(NC(=O)C(O)(c2ccccc2)c2ccccc2)C1=O (stereo not given),81%
10,O=c1nc2oc3ccc4ccccc4c3cc-2s1,35%
11,Cn1cc(C(=O)c2nc(-c3c[nH]c4ccc(F)cc34)no2)c2cc(F)ccc21,93.6%
12,CCOc1nc(-c2ccccc2)cc2c(O)c(C(=O)N/N=C/c3ccc(O)cc3O)[nH]c(=O)c12,42.2%
13,Cn1c(NCCc2ccc(O)c(O)c2)nc2c1c(=O)n(Cc1ccc(Br)cc1)c(=O)n2C,87.8%
14,COc1cc2nc(N3CCCC3)nc(Nc3ccccc3)c2cc1OC,19.3%
15,COc1ccc(-c2nc3ccc(-c4nc5ccc(N6CCN(c7ccc(F)cc7)CC6)cc5[nH]4)cc3[nH]2)cc1OC,88.5%
16,NC(=O)c1cc(I)ccc1NC(=O)/C=C/c1ccccc1Cl,55.5%
17,C=CC(=O)Nc1cccc(-c2nc(SC)nc(NCc3ccccc3)c2C#N)c1,73.8%
18,C#CC(F)(F)[C@]1(O)CC[C@H]2[C@@H]3CCC4=CC(=O)CCC4=C3[C@@H](c3ccc(C4CC4)cc3)C[C@@]21C,88.4%
19,O=C1/C(=C/c2ccccc2)SC(=S)N1CCc1ccc(O)cc1,97.1%
20,Cc1cc(N[C@@H]2CCC[C@H](Nc3ccnc4cc(Cl)ccc34)C2)nc(N2CCCCCC2)n1,-37.8% (active)

row,SMILES,growth
1,COc1cc2nc(N3CCCC3)nc(NCC3CCCCC3)c2cc1OC,50.1%
2,COc1ccc(C2C(C#N)=C(N)Oc3n[nH]c(-c4cccs4)c32)cc1I (stereo not given),102%
3,CC[C@H]1OC(=O)[C@H](C)[C@@H](O[C@H]2C[C@@](C)(OC)[C@@H](O)[C@H](C)O2)[C@H](C)[C@@H](O[C@@H]2O[C@H](C)C[C@H](N(C)C)[C@H]2O)[C@](C)(O)C[C@H](C)CN(C)[C@H](C)[C@@H](O)[C@]1(C)O,104%
4,CC1=CC(C)(C)Nc2ccc(Cc3ccc4c(c3)C(C)=CC(C)(C)N4)cc21,113%
5,CCC([N+](=O)[O-])S(=O)(=O)c1ccc(C)cc1 (stereo not given),112%
6,COC(=O)c1cccc(NC(=O)c2ccc(-c3cccc(N)c3)o2)c1,101%
7,Cc1ccc(C2Oc3ccccc3C3CC(c4cccs4)=NN32)cc1 (stereo not given),91.5%
8,Nc1ccc(-c2cc3c(Nc4ccc(Oc5cccc(C(F)(F)F)c5)c(Cl)c4)ncnc3s2)cc1,61.9%
9,COc1ccc2c(c1)CC/C(=C\c1cncc(Br)c1)C2=O,106%
10,Cn1nc(N)c2cc([C@@H]3Nc4ccc5[nH]ncc5c4[C@H]4C5CCC(C5)[C@@H]34)ccc21 (stereo not given in full),48.9%
11,CSc1ccc(SC2c3ccc(C)cc3Oc3nc(N)c(C#N)c(N)c32)cc1 (stereo not given),-20.9% (active)
12,O=C(O)c1ccc(NC(=O)c2ccc(-c3cccc([N+](=O)[O-])c3)o2)cc1,95%
13,COc1cc(/C=C/C(=O)c2ccc(O)c(CN3CCN(c4cc5c(cc4F)c(=O)c(C(=O)O)cn5C4CC4)CC3)c2)cc(OC)c1OC,30%
14,COc1nc2c(c(=O)n1C)CN(Cc1ccccc1)C=N2,128%
15,N#CN1CCC[C@H]1C(=O)N1CCc2c(-c3[nH]nc4ncccc34)cccc21,20.6%
16,CCN1CCN(c2nc(NCCNc3ccnc4cc(Cl)ccc34)c3ccccc3n2)CC1,42.3%
17,Nc1nc2ncc(CCNc3ccc(C(=O)O)cc3)nc2c(=O)[nH]1,125%
18,CNC(=O)c1cc(Oc2ccc(NC(=O)Nc3ccc(Cl)c(SC)c3)c(F)c2)ccn1,74.5%
19,Nc1nc2ccc3[nH]ncc3c2c2c1CCCC2,2.32% (active)
20,COc1ccc(Nc2c3c4c(cccc4[nH]c2=O)C(=O)c2ccccc2-3)cc1,24.9%

# Source: PubChem BioAssay (NCI)
